Several values for one entry are separate records, joined by “and”; a condition that tells them apart may be missing. Identical values can stand only once. About 83,000 compounds went through this panel and 20% of them were active in at least one assay; those are over-represented in the sample as a whole.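 Interpretation: 100, growth as untreated; towards 0, rising growth inhibition; 0, no net growth; 0 to -100, cell death. Compounds scoring below 10 were considered active.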 Activity calls are given as the source filed them.
Assays:
Test in all cases: NCI-60 one-dose screen, 48 h (100 = growth as untreated, 0 = no growth, -100 = all killed)
Conditions in all cases: 10 µM unless noted
NCI-H23 lung = test system: NCI-H23 lung
NCI-H226 lung = test system: NCI-H226 lung
NCI-H322M lung = test system: NCI-H322M lung
HOP-62 NSCLC = test system: HOP-62 NSCLC
NCI-H460 lung = test system: NCI-H460 lung
HOP-92 NSCLC = test system: HOP-92 NSCLC
NCI-H522 lung = test system: NCI-H522 lung
A549/ATCC NSCLC = test system: A549/ATCC NSCLC
786-0 renal = test system: 786-0 renal
COLO 205 colon = test system: COLO 205 colon
DU-145 prostate = test system: DU-145 prostate
K-562 leukemia = test system: K-562 leukemia
MALME-3M melanoma = test system: MALME-3M melanoma
MDA-MB-231 breast = test system: MDA-MB-231 breast
RXF 393 renal = test system: RXF 393 renal
SF-268 CNS = test system: SF-268 CNS
SF-295 CNS = test system: SF-295 CNS
SF-539 CNS = test system: SF-539 CNS
UACC-257 melanoma = test system: UACC-257 melanoma
M14 melanoma = test system: M14 melanoma

Measured: growth

CCOC(=O)/C=C/c1ccc([N+](=O)[O-])o1
inactive: NCI-H23 lung 73.7% | NCI-H226 lung 20.2% | NCI-H322M lung 96% | HOP-62 NSCLC 112% | NCI-H460 lung 95.6% | HOP-92 NSCLC 47.6% | A549/ATCC NSCLC 96.4% | 786-0 renal 75.8% | COLO 205 colon 40.9% | DU-145 prostate 69.2% | MDA-MB-231 breast 67.8% | RXF 393 renal 18.4% | SF-268 CNS 76.2% | SF-295 CNS 99.2% | SF-539 CNS 68.3% | UACC-257 melanoma 54.2% | M14 melanoma 70.1%
active: NCI-H522 lung -55.1% | K-562 leukemia 9.66% | MALME-3M melanoma -6.92%

COC(=O)c1nc(=S)[nH]c(C(=O)OC)c1C(=O)c1ccccn1
active: NCI-H226 lung 9.58% | SF-295 CNS -1.15%
inactive: NCI-H23 lung 45.8% | NCI-H322M lung 56.5% | HOP-62 NSCLC 40% | NCI-H460 lung 38.6% | HOP-92 NSCLC 47.9% | NCI-H522 lung 61.8% | A549/ATCC NSCLC 107% | 786-0 renal 26.7% | COLO 205 colon 21.1% | DU-145 prostate 39.5% | K-562 leukemia 17.7% | MALME-3M melanoma 30.7% | MDA-MB-231 breast 33.6% | RXF 393 renal 43.2% | SF-268 CNS 34.3% | SF-539 CNS 15.6% | UACC-257 melanoma 75.7% | M14 melanoma 17.9%

CCC(c1cccc(O)c1)C(CC)c1cccc(O)c1 (stereo not given)
inactive: NCI-H23 lung 78.7% | NCI-H226 lung 82.7% | NCI-H322M lung 59.5% | HOP-62 NSCLC 83.8% | NCI-H460 lung 59.4% | HOP-92 NSCLC 57% | NCI-H522 lung 56.3% | A549/ATCC NSCLC 67.8% | 786-0 renal 74.8% | COLO 205 colon 61.9% | DU-145 prostate 86% | K-562 leukemia 17.1% | MALME-3M melanoma 54.8% | MDA-MB-231 breast 64.2% | RXF 393 renal 79.5% | SF-268 CNS 63.7% | SF-295 CNS 58.3% | SF-539 CNS 39.1% | UACC-257 melanoma 71.8% | M14 melanoma 23.8%

O=C(O)C1C2CC3C(OC(=O)C31)C2Br (stereo not given)
inactive: NCI-H23 lung 103% and 95.4% | NCI-H226 lung 88.3% and 90.7% | NCI-H322M lung 101% and 106% | HOP-62 NSCLC 92.8% and 99.4% | NCI-H460 lung 98.3% and 100% | HOP-92 NSCLC 91% and 94.2% | NCI-H522 lung 72.9% and 95.6% | A549/ATCC NSCLC 79.6% and 101% | 786-0 renal 105% and 99% | COLO 205 colon 97.1% and 103% | DU-145 prostate 122% and 107% | K-562 leukemia 113% and 110% | MALME-3M melanoma 101% and 93.5% | MDA-MB-231 breast 103% and 115% | RXF 393 renal 98.2% and 93.5% | SF-268 CNS 109% and 106% | SF-295 CNS 96.9% and 101% | SF-539 CNS 99.5% | UACC-257 melanoma 82.7% and 95% | M14 melanoma 96.7% and 98.3%

Cc1c2ccccc2c(C)c2c1ccc1ccccc12
inactive: NCI-H23 lung 81.6% | NCI-H226 lung 100% | NCI-H322M lung 90.8% | HOP-62 NSCLC 95.1% | NCI-H460 lung 87.6% | HOP-92 NSCLC 88.6% | NCI-H522 lung 79.5% | A549/ATCC NSCLC 78.4% | 786-0 renal 91.5% | COLO 205 colon 94.6% | DU-145 prostate 97.5% | K-562 leukemia 85.1% | MALME-3M melanoma 88.8% | MDA-MB-231 breast 89.8% | RXF 393 renal 96.3% | SF-268 CNS 98.5% | SF-295 CNS 96.9% | SF-539 CNS 92.3% | UACC-257 melanoma 94.7% | M14 melanoma 86.8%

Cc1cc(C(C)(CC(C)C)c2ccc(O)c(C)c2)ccc1O
inactive: NCI-H23 lung 108% | NCI-H226 lung 93% | NCI-H322M lung 94.6% | HOP-62 NSCLC 104% | NCI-H460 lung 104% | HOP-92 NSCLC 88.3% | NCI-H522 lung 92.6% | A549/ATCC NSCLC 81.5% | 786-0 renal 102% | COLO 205 colon 125% | DU-145 prostate 112% | K-562 leukemia 97.1% | MALME-3M melanoma 109% | MDA-MB-231 breast 88% | RXF 393 renal 93% | SF-268 CNS 104% | SF-295 CNS 97.8% | SF-539 CNS 96.6% | UACC-257 melanoma 84.8% | M14 melanoma 94.2%
